# aSyn UTR act: Activators working through SNCA 5'UTR binding (MLPCN) | 7.1% of 300,000 active | alpha-synuclein 5'UTR reporter, activators screen | activity score, % (tested at 7.5 µM), hits read low | AID 1814; in the data active = activity score below about -60%
# * marks the source's active call; other numbers are inactive results. A selection follows.
SMILES,aSyn UTR act
COc1ccccc1/C=C/C(=O)c1ccccc1,-155*
CC(=O)c1c(C)[nH]c(C(=O)Nc2nc(C)cs2)c1C,86
O=C(Nc1ccc(N2CCCC2)cc1)C(Cl)c1ccccc1 (configuration not stated),-108*
O=C(NCSc1ccccc1)c1ccccc1,-94*
NC(=O)CSc1nc(C2CC2)nc2sc3c(c12)CCCC3,-109*
Cc1ccc(NNc2c(C)nc3ccccc3nc2=O)cc1,-112*
Cc1cc(C)c2sc(NC(=O)C3CC3)nc2c1,-89*
CCN(Cc1ccccc1)C(=O)CCCOc1ccccc1,-91*
CN(C)CCn1cnc2c(c1=N)C(c1ccccc1)c1ccc3ccccc3c1O2 (configuration not stated),90
CCCCNc1nc2cccnc2s1,-78*
CC(=O)Nc1ccc2cc3ccc(NC(C)=O)cc3nc2c1,-73*
c1ccc(-c2csc(N3CCOCC3)n2)cc1,-145*
Cc1ccc(C(=O)N2CCN(S(=O)(=O)c3ccccc3[N+](=O)[O-])C2)cc1,-65*
Cc1cc(NC(=O)CSc2nc(C3CC3)nc3sc4c(c23)CCC(C)C4)no1 (configuration not stated),-70*
Cc1ccc2sc(N3CCN(C(=O)c4ccc([N+](=O)[O-])o4)CC3)nc2c1C,-76*
Clc1ncnc2c1oc1ccccc12,-62*
Cc1cc(N/N=C/c2ccccc2)nc(N2CCOCC2)n1,-83*
O=C(COc1ccccc1-c1ccccc1)NNC(=O)NC1CCCCC1,-83*
COc1ccccc1N1CCN(c2ccc(-c3ccccc3)nn2)CC1,79
COc1nc(-c2ccccc2)ccc1-c1noc(C)n1,-112*
CN(CCC#N)C(=O)c1cc2c(s1)-c1ccccc1SC2,-91*
N/C(Cc1cccs1)=N\OC(=O)COc1ccc(Br)cc1Cl,-163*
Cc1cnnc2ccc3c(no[n+]3[O-])c12,-93*
CCOC(=O)Nc1nc(-c2ccccc2)c(C(=O)c2ccc(Cl)cc2)s1,114
COc1ccc2oc(=N)c(C(=O)Nc3cccc(C)c3C)cc2c1,-158*
SMILES,aSyn UTR act
COc1cc(/C=N/OCC(=O)NC2CCCCC2C)ccc1OCc1ccc(Cl)cc1 (configuration not stated),-98*
COC(=O)c1oc2ccc(OC)cc2c1N,-76*
Cc1cc(C(=O)N/N=C2\CCCc3ccccc32)c(C)o1,-126*
O=C(NCCc1ccccc1)c1cccc(Br)c1,-131*
O=C(Nc1ccc2c(c1)OCO2)c1ccc(Cl)nc1,-90*
CC(=O)Nc1cccc(/C(C)=N/Nc2nc3ccccc3s2)c1,-224*
C(=C\c1cccc2ccccc12)/c1nnc(-c2cccs2)o1,-69*
COC(=O)c1sccc1N/N=C/c1ccc(OC)c(OC)c1OC,-140*
COc1ccc(-c2csc(NC(=O)CSc3n[nH]c(N)n3)n2)cc1,-123*
Cc1ccc(N=Nc2ccc(O)c3ncccc23)cc1C,74
COc1ccc2oc(=N)c(C(=O)Nc3ccccc3Cl)cc2c1,-209*
Cc1cccc(N2CCN(C(=S)Nc3ccc4nc(N5CCN(C)CC5)cc(C)c4c3)CC2)c1C,95
Cc1ccccc1NC(=O)c1ccccc1O,-118*
Cc1cccc(C)c1N=C1SC(CC(=O)Nc2c(C)cccc2C)C(=O)N1CCc1ccccn1 (configuration not stated),67
Cc1nc2cc(NC(=O)c3ccc(Br)s3)ccc2s1,-83*
CCCCOc1ccc(N=Nc2ccc(N)nc2N)cn1,-300*
COc1ccc(NC(=O)Nc2ccc(F)cc2)cn1,-65*
CC(C)(C)c1ccc(OC(=O)N2CCOCC2)cc1,-111*
Cc1ccc(CSc2nnc(-c3ccccn3)n2C)cc1,-93*
O=C(NCc1cccs1)c1ccc(N2CCCC2=O)cc1,-106*
O=C(N/N=C\c1c(O)ccc2ccccc12)c1ccc(Cn2cccn2)o1,92
O=C(Nc1ccc(Cl)cc1F)c1cccc2ccccc12,-63*
Cc1ccc(/C=N/Nc2ccc(Cl)nn2)cc1,-151*
C(=N\N=C\c1ccccc1)/c1ccccc1,-96*
Cc1ccnc(SCc2nc3ccccc3s2)n1,-181*
SMILES,aSyn UTR act
CCC(=O)N/C(N)=N/c1nc(C)c2cc(OC)ccc2n1,-107*
CCCCCCN1Cc2ccccc2C1,-117*
CC12CCC(C(=O)Nc3nc4ccc(Br)cc4s3)(OC1=O)C2(C)C (configuration not stated),-92*
CC(=O)N1CCC(=NNc2nc3ccccc3[nH]2)CC1,-66*
Cn1nc(C(F)(F)F)cc1-c1ccc(S(N)(=O)=O)s1,-123*
Cn1cccc1/C=N/NC(=O)c1cccs1,-70*
CCOC(=O)c1[nH]c2ccc(C)cc2c1N,-234*
Cc1ccc(NC(=O)c2cncc(Br)c2)nc1,-89*
COc1cccc(NC2SC(=O)N(c3ccccc3)C2=O)c1 (configuration not stated),-97*
Cn1ncc(SCc2ccccc2)c(Cl)c1=O,-64*
CCCCc1ccc(-c2ccc(C)cc2O)nc1,84
CCCc1sc(N/N=C/c2ccccn2)nc1-c1ccc(Br)cc1,82
Cc1ccccc1Cn1nnc(C(=O)Nc2ccc3c(c2)OCCO3)c1N,-109*
CCOc1ccc2nc(/N=C/c3c(C)[nH]n(-c4ccc(C)cc4)c3=O)sc2c1,-143*
Cc1c(C(=O)NCC(C)C)sc2nc(-c3ccc(F)cc3)cn12,-128*
CC(C)(C)Cc1nc(-c2ccccn2)no1,-99*
O=C(N/N=C/c1ccccc1C(F)(F)F)c1ccc(O)cc1,-135*
COC(=O)c1sc2nc(-c3ccco3)ccc2c1N,-236*
O=C(N/N=C\c1c(O)ccc2ccccc12)c1ccc(S(=O)(=O)N2CCCCC2)cc1,114
O=c1c2c3nc4ccccc4nc3n(/N=C/c3ccccn3)c2ncn1-c1ccccc1,-238*
COc1ccccc1NS(=O)(=O)c1ccc(-c2cc(C)no2)s1,-102*
O=C(CNC(=O)c1cccs1)N/N=C/c1ccco1,-125*
Nc1ccc2nc3c(=O)n(C4CCCCC4)c(=O)[nH]c3nc2c1,-130*
CCCC(=O)n1nc(-c2ccc(Cl)cc2)nc1SC,-84*
N#CC(Cc1ccc(OC(F)F)cc1)c1nc2ccccc2[nH]1 (configuration not stated),-157*
SMILES,aSyn UTR act
CSc1nnc(-c2ccc(Cl)cc2Cl)o1,-120*
C=CCc1cccc(C=Nc2cccn3cc(-c4ccccc4)nc23)c1O,-89*
O=C(c1ccc(-c2cccc(C(F)(F)F)c2)o1)N1CCOCC1,-71*
Cc1ccc(N2C(=O)c3ccccc3NC2C(C)Cc2ccc3c(c2)OCO3)cc1 (configuration not stated),-68*
Cc1ccnc(NC(=O)c2sc3ccccc3c2Cl)c1,78
O=C(N/N=C/c1ccccc1Cl)c1ccc(F)cc1,-189*
Cc1c(C)n(CCc2ccccc2)c2ncnc(NCCCO)c12,-141*
CCOC(=O)C1=NN(c2ccc(Cl)cc2)C(=O)C1,-144*
N/C(=N\NC(=O)c1ccc(Cl)cc1)c1cnccn1,-67*
COc1ccc(-c2noc(-c3ccc(Cl)cc3)n2)cc1,-131*
Cc1cc(=O)[nH]c(N/N=C/c2sccc2C)n1,-90*
O=C(Nc1ccc(Cl)c(Cl)c1)Nc1ccc(N2CCCC2)c(S(=O)(=O)Nc2ccccc2Cl)c1,95
Cc1ccc(NNC(=S)Nc2ccc(C(C)C)cc2)c(C)c1,-145*
CCN1C/C(=C/c2ccc(OC)c(O)c2)C(=O)/C(=C/c2ccc(OC)c(O)c2)C1,116

# Screening data (PubChem)
